Source: PubChem (National Center for Advancing Translational Sciences (NCATS))
MCF10A rerep = A quantitative high throughput screen for small molecules that induce DNA re-replication in MCF 10a normal breast cells; MCF 10A DNA re-replication, Hoechst nuclear intensity, 48 h; Potency, µM (titrated, usually from 46.1 µM), inactives show top-dose activity, positive = re-replication, actives largely listed as activators; hit rate 2.9% among 350,000; further: % of control where 0% means no effect; nearly all actives have a fitted effect of over 50% in size
SW480 rerep = A quantitative high throughput screen for small molecules that induce DNA re-replication in SW480 colon adenocarcinoma cells. SW480 DNA re-replication, Hoechst DNA content imaging, 48 h. Potency, µM (doses to about 46.1 µM), for the others: at the top dose re-replication activation, usual class: activators. hit rate 1.8% among 340,000; further: % of control where 0% means no effect; nearly all actives have a fitted effect of over 55% in size
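Treated cells incubate 48 hr (37 C, 5% CO2), are stained 40 min with Hoechst, and nuclear fluorescence is enumerated; a rise in nuclei with high DNA signal marks re-replication.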
ELG1 DNA repair = qHTS screen for small molecules that inhibit ELG1-dependent DNA repair in human embryonic kidney (HEK293T) cells expressing luciferase-tagged ELG1; HEK293T ELG1-luciferase reporter, luminescence, 16 h; DNA damage induced by 5-fluorouridine; Potency, µM (doses to about 46.1 µM), without a hit: at the highest dose activity change, negative = inhibition, usual class: inhibitors; hit rate 2.3% among 330,000; AID 504467, 2011; further: on the % scale 0 is the no-effect control and ±100 the full control effect; nearly all actives have a fitted effect of over 55% in size
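Luminescence from the luciferase reporter, measured 30 min after ONE-Glo reagent at room temperature, was the read-out. Beforehand, 2,000 cells per well were exposed for 16 hr at 37 °C to 5-fluorouridine together with compound or vehicle.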
KB-3-1 tox = qHTS assay for MDR1-selective chemotherapeutics: Primary screen using the parental adenocarcinoma cell KB-3-1 | KB-3-1 viability, CellTiter-Glo ATP luminescence, 72 h | Potency, µM (top dose mostly 46.1 µM), actives largely listed as cytotoxic | hit rate 1.4% among 400,000; further: on the % scale 0 is the no-effect control and ±100 the full control effect; nearly all actives have a fitted effect of over 60% in size
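Cytotoxicity measured as CellTiter-Glo luminescence after 72 h at 37 C. Compound titrations were pinned onto drug-naive KB-3-1 parental adenocarcinoma cells grown in DMEM with 10% FBS, and normalized data fitted to concentration-response curves.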
KB-V1 MDR tox = qHTS assay for MDR1-selective chemotherapeutics: Primary screen using the drug-selected MDR subline cells KB-V1. KB-V1 MDR cells viability, CellTiter-Glo, 72 h. AID 1347076, 2019. hit rate 3.4% among 400,000. Potency, µM (series often up to 46.1 µM), most hits filed as cytotoxic; further: on the % scale 0 is the no-effect control and ±100 the full control effect; nearly all actives have a fitted effect of over 60% in size
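In this primary screen, KB-V1 cells overexpressing P-gp are incubated with library compounds (lowest to highest concentration) for 72 h at 37 degrees C before a luminescent ATP viability read.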
The depositor's hits bear a star; i = inactive; ? = inconclusive; · = not tested or not shown; ! = not active in a repeat. Shown are actives, neighbours in structure and some others; about 8.1% of the full set was active somewhere. The call rests on the fitted dose curve; in most records, active means well fitted curve in the direction sought with a large enough effect; inconclusive means small, poorly fitted or top-dose-only effect, or another doubt; inactive means no such curve, though single readings can be large; an effect the other way counts as inactive or inconclusive. Potency means the concentration at half of the fitted maximal effect.

SMILES	MCF10A rerep	SW480 rerep	ELG1 DNA repair	KB-3-1 tox	KB-V1 MDR tox
COc1cccc(CC(=O)Nc2ccc3nc(C)sc3c2)c1	-9%	9.2µM*	?	i	?
C=CCn1c(=O)c(C(=O)Nc2ccccc2C)c(O)c2ccccc21	18µM*	4%	?	?	?
CNC(=S)N/N=C(\C)c1ccc(Cl)c(Cl)c1	0%	-21%	17%	i	?
O=C(Oc1c(Cl)cc(Cl)c2cccnc12)c1ccco1	21µM*	?	?	?	2.1µM*
C=CCN1C(=O)C2(NNc3ccccc3O2)c2ccccc21 (stereo not drawn)	?	0%	8%	?	?
CCCCSCCCNC(=O)CS(=O)Cc1nc(-c2cccc(C)c2)oc1C (stereo not drawn)	-4%	-5%	16µM*	i	i
O=C(O)c1cc(/C=C/c2ccc(N3CCOCC3)c([N+](=O)[O-])c2)nc2ccccc12	3%	-4%	?	i	i
CCOC(=O)C1=C(COC(=O)CCOc2ccc(C)cc2)NC(=O)NC1C (stereo not drawn)	18µM*	?	26µM*	i	i
COc1ccccc1CNC(=O)C(CC(C)C)N1Cc2ccccc2C1=O (stereo not drawn)	·	·	·	i	i
COc1ccc(S(=O)(=O)N2CCOCC2)cc1NC(=O)COC(=O)c1oc2ccccc2c1C	15%	-7%	11%	i	?
O=C(N/N=C/c1ccc(N2CCOCC2)cc1)c1cccs1	3%	6.5µM*	?	i	i
CCCCN(CCCC)S(=O)(=O)c1ccc(NC(=O)Cc2cccs2)cc1	24%	-2%	?	i	5.2µM*
Cc1nc(N2CCCCCC2)c2ccccc2n1	-3%	-4%	?	?	?
O=C(Nc1nnc(-c2ccco2)o1)c1ccc(Cl)cc1	?	1%	?	?	?
O=C(NCc1ccc2c(c1)CCN2C(=O)c1ccccc1)c1ccc(Br)o1	·	·	·	i	i
N#Cc1cnn(CC2CCCCC2)c1N	-2%	-5%	1%	i	i
C(=C\CSc1ncn[nH]1)/CSc1ncn[nH]1	?	1%	6%	i	i
CNc1cncc(-c2cccc(C(C)=O)c2)n1	·	·	·	i	i
O=C(O)c1cccc(N/N=C/C2=C(Cl)c3cc(Cl)ccc3SC2)c1	8.2µM*	-1%	?	i	?
Cc1ccc(C)c(OCCC(=O)Nc2cccc(S(=O)(=O)N3CCCCC3)c2)c1	13%	-1%	-15%	i	15µM*
O=C(CSc1nnc(-c2ccccc2Br)n1-c1ccccc1)c1ccc(F)cc1	·	·	·	?	18µM*
CC(C)[C@H](CO)Nc1nc(NCc2ccc(S(N)(=O)=O)cc2)c2ncn(C(C)C)c2n1	27%	18µM*	?	?	i
COc1ccc(S(=O)(=O)N2CCc3cc4c(cc3C2C)OCCCO4)cc1 (stereo not drawn)	3%	-2%	-5%	i	i
Cc1ccc(C)c(Cc2c(C)nc3c(C(=O)N4CCOCC4)cnn3c2C)c1	-2%	-3%	18%	i	i
O=C(Cc1nc2ccccc2[nH]1)N/N=C/c1ccccc1	12µM*	21µM*	?	i	i
SMILES	MCF10A rerep	SW480 rerep	ELG1 DNA repair	KB-3-1 tox	KB-V1 MDR tox
O=C(/C=C/c1ccc2ccccc2n1)N1CCN(S(=O)(=O)c2ccccc2F)CC1	?	11%	16µM*	?	i
Cc1nc(N)c(C#N)c(-c2ccccc2)c1C	-2%	-4%	-19%	i	i
CCc1ccc(Nc2ncc3c(n2)CC(C)CC3=O)cc1 (stereo not drawn)	3%	-6%	?	i	i
O=c1c(C=NCc2cccnc2)c(C(F)(F)F)[nH]n1-c1nc2ccccc2s1	4%	3%	13%	i	i
O=C(CN(c1ccc(F)cc1)S(=O)(=O)c1ccc2c(c1)OCCO2)Nc1ccccc1	5%	-13%	21µM*	i	i
Cc1ccc(OCC(=O)OC(C)CN2CCCCC2)cc1 (stereo not drawn)	1µM*	-100%	-3%	i	i
Cc1ccccc1S(=O)(=O)Cc1ccc(C(=O)N2CCN(c3cccc(Cl)c3)CC2)o1	·	·	·	4.1µM*	4.6µM*
CCOc1ccc(OCC(=O)Nc2cc(Cl)ccc2-n2cncn2)cc1	·	·	·	i	i
COc1ccc(CCNC(=O)C(=O)NCC2OCCN2S(=O)(=O)c2ccc(F)cc2)cc1 (stereo not drawn)	-6%	0%	?	i	?
CC1CCN(c2ccccc2NC(=O)c2ccc([N+](=O)[O-])o2)CC1	1%	0%	-5%	i	i
COC(=O)c1sc(N)c(C(=O)OC)c1COC(=O)[C@@H](NS(=O)(=O)c1cccc(Cl)c1)C(C)C	?	0%	15µM*	i	i
C/C(=N\NC(=O)c1cc(-c2cccs2)nc2ccccc12)c1ccccn1	?	1.6µM*	-17%	?	i
Cc1nnc(NC(=O)c2ccc(S(=O)(=O)N(C)c3ccccc3)cc2)s1	?	0%	-1%	·	·
COc1ccc(CN(C(=O)c2oc3cc(C)ccc3c2C)C2CCS(=O)(=O)C2)cc1OC (stereo not drawn)	3%	-5%	13µM*	i	i
Cc1ccc(S(=O)(=O)N/N=C/c2ccccc2F)cc1[N+](=O)[O-]	-9%	-18%	6%	i	i
C=C1C(O)[C@@H]2O[C@]3(CC[C@H](/C=C/C(C)[C@@H]4CC(C)=CC5(O[C@H](C[C@@](C)(O)CO)CCC5O)O4)O3)CC[C@H]2O[C@@H]1C(O)CC(C)[C@H]1OC2(CCCCO2)CCC1C (stereo partly drawn)	14%	?	?	0.021µM*	?
Cc1c(NC(=O)c2cc(-c3cccs3)on2)c(=O)n(-c2ccccc2)n1C	0%	-5%	-1%	i	i
CCN(CC(=O)Nc1c(Cl)cccc1Cl)C(=O)C1CCN(c2ncnc3sc(C)c(C)c23)CC1	3%	-1%	?	i	i
COc1ccc(/C=C/C(=O)NC(=S)Nc2ccccc2C(=O)NC2CCCCC2)cc1	18µM*	4.1µM*	?	i	?
COc1ccccc1C(=O)Nc1ccccc1C(=O)NCc1ccco1	8%	-2%	-11%	i	i
N#C/C(=C\c1ccc(O)c(Br)c1)C(=O)NCc1ccccc1	21µM*	8.2µM*	-3%	i	i
